Among the data in PubChem BioAssay (NCI) are growth values, retold here.

The structures appear in SMILES notation. Values joined by “and” are separate entries in the source; they are usually repeats but may differ in a detail not shown here. Equal values may be shown once. The panel holds about 83,000 compounds, 20% with a hit somewhere; the sample as a whole holds those more often.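 Single-concentration screen, 48 h exposure, 96-well plates. Endpoint: percent growth. Below 10 = active.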 Active and inactive are the calls of the source.

This test relates to MDA-MB-468 breast. Kind of test: NCI-60 one-dose screen, 48 h (100 = growth as untreated, 0 = no growth, -100 = all killed). The settings on record: 10 µM unless noted.
In the case of `COc1ccccc1CNCCCN1C(=O)c2ccc3c4c(ccc(c24)C1=O)C(=O)N(CCCNCc1ccccc1OC)C3=O`, the growth was -96.6% (active).

As for `O=C(O)c1ccccc1C(=O)OC1CCCC2CCCC21` (stereo not given), the growth is 102% (inactive). To `CCCCC/C(=C\c1ccccc1)C1OC(C)C(C)O1` (stereo not given) belongs 98.8% (inactive).

As for `COC(=O)/C(CCC=C(C)C)=C1\[C@@H](OC(C)=O)C[C@@]2(C)[C@H]1C[C@@H](O)[C@H]1[C@@]3(C)CC[C@H](NC(=O)c4cnccn4)[C@@H](C)[C@@H]3CC[C@@]12C`, the growth was 106% (inactive). To `COC(=O)[C@H](Cc1cn(C)cn1)NC(=O)[C@H](Cc1c[nH]c2ccccc12)NC(=O)Nc1cc(C(F)(F)F)cc(C(F)(F)F)c1` belongs -75.7% [100 µM] (active); to `Clc1ccc(C2=NN[C@H](c3cn(-c4ccccc4)nc3-c3ccccc3)C2)cc1`, 57.1% (inactive); to `CCc1cccc(C)c1NC(=O)c1sc2nc3c(cc2c1N)CCCCC3`, 10.8% (inactive). To `Cc1ccccc1N1CCN(C2=C(Cl)C(=O)c3ncccc3C2=O)CC1` belongs -68.8% (active); to `O=C(Nc1ccc(Cl)cc1F)c1cc(Cl)ccc1O`, -20.2% (active). To `N#CC1=C(N)Oc2c(ccc3cccnc23)C1c1ccccc1` (stereo not given) belongs -7.81% (active). With `CC1(C)COB(OCC(C)(C)COB2OCC(C)(C)CO2)OC1`, the growth is 114% (inactive).

For `CNC(=O)c1cc(Oc2ccc3nc(NC(=O)c4cc(C(F)(F)F)cc(C(F)(F)F)c4)sc3c2)ccn1`, the growth was 23% (inactive).

Turning to `CCOC(=O)c1cnc2ccc(Br)cc2c1Nc1cccc(S(=O)(=O)NC)c1`, the growth was 90.8% (inactive). To `NC(=O)CN1CCN(c2ccccc2Cl)CC1` belongs 108% (inactive). Take `COc1ccc2c(c1)c(CC(=O)[Se]CC#N)c(C)n2C(=O)c1ccc(Cl)cc1`: the growth was -43.2% (active). The result for `COc1cc(C2C3=C(COC3=O)N(CCO)c3cc4c(cc32)CCC4)cc(OC)c1O` (stereo not given) reads -21.7% (active). The result for `Cc1ccccc1NC(=O)Cc1csc2[n+]1C(=O)/C(=C/c1ccc([N+](=O)[O-])cc1)S2` reads 116% (inactive); that for `COc1cc2c(C#N)n3c(c2cc1OC)C(=O)C(c1ccccc1)Oc1ccccc1-3` (stereo not given), 74.5% (inactive). The result for `Cc1c(-c2csc(-n3nc(C(F)(F)F)cc3C(F)(F)F)n2)no[n+]1[O-]` reads 81.2% (inactive). For the compound `O=C1Nc2ccc(Br)cc2C12Oc1ccccc1C1CC(c3ccc(F)cc3)=NN12` (stereo not given), the growth is 82.1% (inactive). The result for `Clc1ccc2c(c1)N(c1ncnc3ccc(-c4cnc5[nH]ccc5c4)cc13)CC2` reads -4.95% (active). The result for `CC(=O)OCC(=O)[C@@]1(O)CC[C@H]2[C@@H]3CCC4=CC(=O)CC[C@]4(C)[C@@]3(F)[C@@H](O)C[C@@]21C` reads 121% (inactive); that for `C#CCOc1cccc(Nc2ncnc3cc(NC(=O)C=C)ccc23)c1`, -24.9% (active). The result for `C#Cc1cccc(NC(=O)Nc2ccccc2NC(=O)CCl)c1` reads -45.2% [8.25 µM] (active); that for `Cc1ccc(/C=C/CC(=O)Nc2ccc(C(=O)Nc3ccc(F)cc3N)nc2)cn1`, 4.55% (active); that for `Clc1ccc2c(c1)c(-c1ccccc1)nc1nncn12`, 110% (inactive). `CN1CCN(c2ccc(Nc3nc(NCCCNS(=O)(=O)c4ccc(F)cc4)c4sccc4n3)cc2)CC1`: the growth was 25.9% (inactive).

On to `[2H]c1cc2c(c([2H])c1F)/C(=C/c1[nH]c(C)c(C(=O)NCCN(CC)CC)c1C)C(=O)N2`, for which the growth is 118% (inactive). The result for `Clc1ccc(C(Cn2ccnc2)OCc2ccsc2Cl)c(Cl)c1` (stereo not given) reads 9.75% (active). Consider `CC1=C(C(=O)Nc2ccccc2)C(c2ccc3c(c2)OCO3)NC(=S)N1` (stereo not given), for which the growth was 108% (inactive).

For the compound `N#Cc1c2cccnc2c2nnc3cc(Cl)c(Cl)cc3n12`, the growth is -56% (active).

For the compound `Cc1cccc(/C=C2\N=C(c3ccccc3)N(c3ccc(S(N)(=O)=O)cc3)C2=O)c1`, the growth is 99.2% (inactive). To `C(=N/Nc1ncnc2nc[nH]c12)/c1ccccn1` belongs -27.3% (active); to `CC1(C)C(=NO)C(C)(C)C1=NO`, 103% (inactive); to `COc1cc(C2C=C(C)N=C3SC=C(C)N32)cc(OC)c1OC` (stereo not given), -74.2% (active). The result for `C=C(C)[C@H]1CC/C(C)=C/CC[C@]2(C)O[C@H]2CC/C(COC(C)=O)=C\C1=O` reads 115% (inactive); that for `Cn1c(N)c(N=O)c(=O)n(C)c1=O`, 122% (inactive) and 112% (inactive). For the compound `COc1ccc(/C=N\NC(=O)CN2CCN(c3cc4c(cc3F)c(=O)c(C(=O)N/N=C/c3ccc(OC)cc3)cn4C3CC3)CC2)cc1`, the growth was 84.3% (inactive). For the compound `Cc1ccc2c(c1)c(Sc1ccc(C(=O)NO)cc1)c1n2CN(C)CC1`, the growth is -19.3% (active). To `COc1ccc2c(c1)C(=O)c1c-2c(OCCN(C)C)nc2cc(OC)c(OC)cc12` belongs 81.6% (inactive).
